Measurements from PubChem BioAssay AID488890 (Southern Research Specialized Biocontainment Screening …, 2010).
The campaign covered roughly 320,000 compounds. About 1,300 (0.41%) were called active. Inconclusive results (about 3%) are left out. How the calls were made is not given here. A selection follows. Results with a measured potency or affinity are listed apart.

Assay: growth inhibition of non-replicating M. tuberculosis (AID 488890);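 further: plate controls were DMSO cells for no effect and high antibiotic wells for full effect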
Settings: Mycobacterium tuberculosis non-replicating, at 25 µM, stronger effect = higher value

Row | SMILES | inhibition
1 | COC(=O)c1ccccc1NC(=O)COC(=O)/C=C/c1cccs1 | 18.2%
2 | CC(C)c1ccc(C(O)Cc2nc3ccccc3n2C)cc1 (stereo unspecified) | 41.1%
3 | OCCCc1nc2n(n1)C(c1cccs1)C=C(c1ccccc1)N2 (stereo unspecified) | 0.31%
4 | CCOC(=O)c1cc([N+](=O)[O-])sc1N | 5.99%
5 | CCn1c(C(=O)O)c(CC(=O)NC2CCCCCC2)c2ccccc21 | 24.3%
6 | O=C(CSc1ncccn1)NC1CCCc2ccccc21 (stereo unspecified) | -8.14%
7 | CC1=NN(C(=O)c2ccc(Cn3ccc([N+](=O)[O-])n3)cc2)C(O)(C(F)(F)F)C1 (stereo unspecified) | 75.5%
8 | CC1=NN(C(=O)c2cccc(Cn3nc(C)c([N+](=O)[O-])c3C)c2)C(O)(C(F)(F)F)C1 (stereo unspecified) | 76.4%
9 | COc1ccc(CC(=O)N2N=C(C)CC2(O)C(F)(F)F)cc1OC (stereo unspecified) | 45.4%
10 | CC1=NN(C(=O)Cn2nc([N+](=O)[O-])cc2C)C(O)(C(F)(F)F)C1 (stereo unspecified) | 32.3%
11 | CNC(=S)NNS(=O)(=O)c1ccc(OC)cc1OC | -11%
12 | COc1cccc(N2CCN(CC(=O)Nc3nnc(-c4ccccc4)s3)CC2)c1 | 29.2%
13 | O=C(CN1CCN(c2ccccc2)CC1)Nc1nccs1 | 5.49%
14 | C=CCn1c(=S)[nH]c2cc(C(=O)Nc3ccc(OC)c(OC)c3)ccc2c1=O | -8.59%
15 | O=C(NCCc1ccc(F)cc1)c1cc2ccccc2oc1=O | 47.5%
16 | COc1cccc2cc(C(=O)NCCc3c[nH]c4ccccc34)c(=O)oc12 | 61%
17 | COC(=O)C1=CN(Cc2ccc(OC)cc2)C=C(C(=O)OC)C1c1cc(OC)c(OC)c(OC)c1 | 8.79%
18 | CCCCn1c(=O)c(C(=O)Nc2ccc(C)cn2)c(O)c2ccccc21 | 0.62%
19 | CCCCCn1c(=O)c(C(=O)Nc2ccccn2)c(O)c2ccccc21 | 68.9%
20 | CCCCn1c(=O)c(C(=O)Nc2ccccn2)c(O)c2ccccc21 | 27.8%
21 | CCCCCn1c(=O)c(C(=O)Nc2cc(C)ccn2)c(O)c2ccccc21 | 17.3%
22 | COc1cccc(NC(=O)c2ccnc(N3CCC(C(=O)NCc4ccccc4OC)CC3)c2)c1 | -4.35%
23 | CC(C)(C)C(=O)Nc1c2c(nn1-c1ccccc1)CSC2 | 35%
24 | COc1ccc(OCC(=O)NNC(=O)c2cccnc2)cc1 | 3.8%

Row | SMILES | inhibition
25 | COc1cccc(N2CCN(C(=S)Nc3ccc(F)cc3)CC2)c1 | -4.62%
26 | c1ccc(OCCn2c(-c3ccco3)nc3ccccc32)cc1 | 74.4%
27 | c1coc(Cn2c(-c3ccco3)nc3ccccc32)c1 | 6.77%
28 | C=CCSc1nnc2c(n1)OC(C)=Nc1ccc(Br)cc1-2 | 5.66%
29 | Cc1cc(NC(=O)COC(=O)c2ccccc2S(=O)(=O)N(C)c2ccccc2)no1 | 9.17%
30 | O=C(Nc1ccc2c(c1)CCC2)c1c(F)cccc1Cl | 1.55%
31 | O=C(CCOc1ccccc1)Nc1nnc(-c2ccc3c(c2)OCCO3)o1 | -7.7%
32 | CC1(C(=O)OCC(=O)Nc2ccccc2)CC1(Cl)Cl (stereo unspecified) | 48.2%
33 | Cc1ccc(C)c(-c2nnc(NC(=O)Cc3ccccc3)o2)c1 | -18%
34 | O=C(COC(=O)Cc1ccccc1)Nc1nnc(-c2ccccc2)o1 | 10.8%
35 | O=C(Nc1nnc(-c2ccncc2)o1)c1ccccc1F | 21.3%
36 | CS(=O)(=O)c1ccccc1-c1nnc(NC(=O)COc2ccc(Cl)cc2)o1 | 21.8%
37 | O=C(COc1ccccc1)Nc1nnc(-c2ccco2)o1 | 19.2%
38 | COc1ccccc1NC(=O)COC(=O)CCc1ccc(S(=O)(=O)N2CCOCC2)cc1 | 5.51%
39 | CCCCN1CC(COc2ccccc2)OC1=O (stereo unspecified) | 72.5%
40 | COc1ccc(Nc2oc(COc3cccc(C)c3)nc2C#N)cc1 | 13.3%
41 | CCN(CC)S(=O)(=O)c1ccc(N2CCCC2)c(NC(=O)c2c(-c3ccccc3)noc2C)c1 | 13.9%
42 | Cc1cccc(C(=O)NCC(=O)OCC(=O)NC2CCCCC2)c1 | -3.75%
43 | O=C(NCc1ccncc1)C(=O)NCC1OCCN1S(=O)(=O)c1cc(F)ccc1F (stereo unspecified) | 3.82%
44 | Cc1cccc2c(=O)c(C(=O)NCCCN3CCOCC3)c[nH]c12 | 4.67%
45 | Cc1nnc(SCCn2c(N3CCCCC3)nc3c2c(=O)n(C)c(=O)n3C)s1 | 7.29%
46 | O=C(Nc1ccc([N+](=O)[O-])cn1)c1ccc2c(c1)OCO2 | -8.57%
47 | Cc1cnc(NC(=O)c2ccc3c(c2)OCCO3)s1 | 12.1%
48 | Cc1ccc(C2(c3noc(CN4CCC(C(=O)N5CCOCC5)CC4)n3)CCCC2)cc1 | 14.3%

Row | SMILES | inhibition
49 | COC(=O)c1oc2ccc(Br)cc2c1NC(=O)CCCN1C(=O)c2ccccc2C1=O | -12.2%
50 | CC(=O)Oc1ccc(C(=O)Nc2cccc(C(=O)NC(C)(C)C)c2)cc1 | 7.66%
51 | O=C(COc1ccc2c(-c3ccccc3)cc(=O)oc2c1)NCc1ccccn1 | 7.24%
52 | Cc1nn(-c2ccccc2)c(C)c1CN | 6.26%
53 | CC(=O)Nc1ccc(OC(=O)c2ccc(Cl)cc2)cc1 | 52.1%
54 | CCOc1ccc(C(=O)Oc2ccc(NC(C)=O)cc2)cc1 | 24.7%
55 | Cc1ccc(N2CC(C(=O)Nc3nnc(SCCC4OCCO4)s3)CC2=O)cc1C (stereo unspecified) | 27.4%
56 | CCN(CC(=O)NCc1ccc(F)cc1)C(=O)COc1ccc(C)c(C)c1 | 28.3%
57 | COc1ccc(C(=O)O)cc1S(=O)(=O)NC(C)C | -0.91%
58 | Oc1ccc(Br)cc1-c1cc(-c2ccccc2)n[nH]1 | -5.74%
59 | Oc1ccc(Br)cc1-c1cc(-c2ccc(Cl)cc2)n[nH]1 | 13.8%
60 | C1=C(CCNCc2ccccc2)CCCC1 | -4.9%
61 | O=C(NNc1ccc([N+](=O)[O-])cc1)c1ccco1 | 69.6%
62 | NS(=O)(=O)c1ccc(NNC(=O)c2ccccc2C(=O)O)cc1 | -12.1%
63 | O=C(NNC(=O)C1CC1c1ccccc1)c1cccc([N+](=O)[O-])c1 (stereo unspecified) | 3.57%
64 | O=C(NC(NNc1ccc([N+](=O)[O-])cc1)(C(F)(F)F)C(F)(F)F)c1ccccc1Cl | 6.68%
65 | Cc1cc(C(=O)N/N=C/c2ccc[nH]2)no1 | 64.3%
66 | Cc1cc(C(=O)N/N=C/c2cccs2)no1 | 33.9%
67 | O=C(NNC(=O)C1CC1c1ccccc1)c1ccccc1[N+](=O)[O-] (stereo unspecified) | -10.3%
68 | O=C(O)c1ccccc1C(=O)NNc1ccc(Cl)cc1Cl | 10.7%
69 | CN(c1ccccc1)S(=O)(=O)c1ccc(NC(=S)NC(=O)C2CC2)cc1 | -18.9%
70 | COc1cc(OC)cc(C(=O)N2CCC(C(=O)c3ccc(F)cc3)CC2)c1 | 5.91%
71 | CC(C)[C@@H](C(=O)NC1CC1)N1C(=O)N2CCc3c([nH]c4ccccc34)[C@@]2(C)C1=O | 21%
